Experimental data taken from PubChem BioAssay (Tox21).
A number with no mark means an inactive call. Active and inactive are the calls of the source. Calls come from the whole dose curve; as a rule, active = well fitted curve in the direction sought with a large enough effect in the repeat runs; inconclusive = weak or mixed curves; inactive = flat fitted curve, though single readings scatter.

assay: qHTS assay to test for compound auto fluorescence at 535 nm (green) in HEK293 cell free culture (AID 720682); settings: cell-free medium, green autofluorescence 485/535 nm, hits give high values; series mostly up to 91.3 µM; activity change: at the top concentration
Description: U.S. Tox21 Program National Center for Advancing Translational Sciences [NCATS] NIH Chemical Genomics Center [NCGC] U.S. Environmental Protection Agency [EPA] National Institutes of Environmental Health Sciences [NIEHS] National Toxicology Program [NTP] U.S. Food and Drug Administration [FDA] Tox21 Assay Overview: Compound auto fluorescence often interferes with screening of the compound library against various biological targets and signaling pathways. Some of these compounds may have fluorophoric properties. Such properties may interfere with the assay outputs resulting in false positives and/or negatives. To decrease such complications and ensure the compound activities are relevant in terms of biological response, the Tox21 10K compound library was screened for auto fluorescence. From the fluorophores used as reporter signals in our screening assays, the auto fluorescence equivalencies of compounds against three fluorophores have been evaluated: Triamterene, Fluorescein and Rose Bengal sodium for blue, green and red fluorescence, respectively. The fluorescence intensities were measured using Excitation/Emission wavelengths at 405/460nm, 485/535nm and 540/590nm for blue, green and red labels, respectively. This assay includes the green fluorescence data.
Tox21 Assay Protocol Summary: 5 uL of culture medium (DMEM containing 10% FBS) per well was dispensed into black wall/clear bottom 1536-well plates using a Multidrop Combi Dispenser (ThermoFisher Scientific, Waltham, MA). After 23 nL compound or DMSO vehicle was transferred into assay plate by a pintool work station (Kalypsys, San Diego, CA), fluorescence intensities in the assay plates were measured by an Envision (PerkinElmer, Shelton, CT) plate reader using three labels for measuring blue, green and red fluorescence at […] 460, 535 and 590nm respectively.
% is set by controls: 0 for no effect and ±100 for the full control effect.

Row | Compound | activity change | outcome
1 | CN1CCN(CCC(=O)N2c3ccccc3Sc3ccc(C(F)(F)F)cc32)CC1 | 0.0118% [at 46 µM] | 
2 | NC(=NCCCCCCN=C(N)/N=C(\N)Nc1ccc(Cl)cc1)/N=C(\N)Nc1ccc(Cl)cc1 |  | inactive
3 | Clc1ccc2nsnc2c1NC1=NCCN1 | -0.0769% [at 46 µM] | 
4 | CN1CCC(Nc2ncc3ncnc(Nc4ccc(F)c(Cl)c4)c3n2)CC1 | -0.12% [at 46 µM] | 
5 | COc1ccc(-c2ccc3cc(C(=O)O)ccc3c2)cc1C12CC3CC(CC(C3)C1)C2 | -0.0045% [at 46 µM] | 
6 | CCN(CC)CCCC(C)Nc1c2ccc(Cl)cc2nc2ccc(OC)cc12 (stereo not given) | -0.0182% [at 46 µM] | 
7 | O=[N+]([O-])c1cc(Cl)c(Cl)c(Cl)c1Cl | -0.173% | 
8 | O=C1C=CC(=O)N1c1ccc(Cc2ccc(N3C(=O)C=CC3=O)cc2)cc1 | -0.0267% | 
9 | CCCCC(CC)CN=C(N)NC(N)=NCCCCCCN=C(N)NC(N)=NCC(CC)CCCC (stereo not given) | -0.0117% [at 46 µM] | 
10 | CCCCCCCCCCC=O | 0.0061% [at 95.7 µM] | 
11 | O=C1c2c(O)ccc(Nc3ccc(CCO)cc3)c2C(=O)c2c([N+](=O)[O-])ccc(O)c21 | 0.11% | 
12 | Cc1cc(O)c2ccccc2c1O | 0.528% [at 46 µM] | 
13 | CCCCCCCC/C=C\CCCCCCCCOCCO | -0.0446% [at 95.7 µM] | 
14 | CCOC(=O)c1nc(C(Cl)(Cl)Cl)n(-c2ccc(Cl)cc2Cl)n1 | 0.0426% | 
15 | NC(=O)CC[C@@H]1NC(=O)[C@H](Cc2ccccc2)NC(=O)[C@H](Cc2ccc(O)cc2)NC(=O)CCSSC[C@@H](C(=O)N2CCC[C@H]2C(=O)N[C@@H](CCCN=C(N)N)C(=O)NCC(N)=O)NC(=O)[C@H](CC(N)=O)NC1=O |  | inactive
16 | CCC(C)(C)C1CCCCC1OC(C)=O (stereo not given) | 0.0265% | 
17 | CC(C)(C)c1ccc(C(=O)CCCN2CCC(OC(c3ccccc3)c3ccccc3)CC2)cc1 | -0.0548% [at 46 µM] | 
18 | CCCCc1oc2ccc(NS(C)(=O)=O)cc2c1C(=O)c1ccc(OCCCN(CCCC)CCCC)cc1 | 0.0358% [at 46 µM] | 
19 | NC(=O)N1C(=O)C(C(=O)c2cc(Cl)cs2)c2cc(F)c(Cl)cc21 (stereo not given) | -0.129% | 
20 | OCc1c[nH]c2ccccc12 | 0.544% | 

Row | Compound | activity change | outcome
21 | [Cl][Au]([Cl])[Cl] | -0.0468% | 
22 | CCN(Cc1cccnc1)C(=O)c1cccc(Cl)c1[C@]1(C)C(=O)N(Cc2ccc(OC)cc2OC)c2ccc(Cl)cc21 | -0.059% | 
23 | ON=C1CCCC1 | 0.0112% [at 95.7 µM] | 
24 | CCOC(=O)O[C@]1(C(=O)OCCl)CC[C@H]2[C@@H]3CCC4=CC(=O)C=C[C@]4(C)[C@H]3[C@@H](O)C[C@@]21C | -0.0038% [at 46 µM] | 
25 | C=C(C)C(=O)OCC[N+](C)(C)C | 0.0624% | 
26 | CCCCCCCCOC(=O)c1ccc(O)cc1 |  | inactive
27 | C[C@@H]1C[C@H]2[C@@H]3CCC4=CC(=O)C=C[C@]4(C)[C@@]3(Cl)[C@@H](O)C[C@]2(C)[C@@]1(OC(=O)c1ccco1)C(=O)CCl | -0.0517% [at 18.6 µM] | 
28 | O=C(c1ccc(O)cc1O)c1ccc(O)cc1O |  | inactive
29 | NNc1nc(-c2ccccc2)cs1 | -0.0416% [at 95.7 µM] | 
30 | CCc1oc2ccccc2c1C(=O)c1cc(Br)c(O)c(Br)c1 | -0.357% [at 46 µM] | 
31 | O=C(O)c1c(Cl)cccc1Cl | -0.0107% | 
32 | CCCC/C=C/CCCCO | 0.104% | 
33 | CC(NN)c1ccccc1 (stereo not given) | -0.0659% [at 46 µM] | 
34 | O=C(OCC1CO1)C1CCCCC1C(=O)OCC1CO1 (stereo not given) | -0.132% | 
35 | CCCCCCCCCCn1cc[n+](CCCCCCCCCC)c1C | -0.0994% | 
36 | CCCCCCCCCCCCc1ccc(O)cc1 | 0.0053% | 
37 | CC[C@@]1(O)C(=O)OCc2c1cc1n(c2=O)Cc2cc3c(CN(C)C)c(O)ccc3nc2-1 | 2.79% [at 46 µM] | 
38 | CCCCCCCCS(=O)C(C)Cc1ccc2c(c1)OCO2 (stereo not given) | 0.0386% [at 95.7 µM] | 
39 | CCN(CC)CCNC(=O)c1c(C)[nH]c(/C=C2\C(=O)Nc3ccc(F)cc32)c1C | 1.26% [at 46 µM] | 
40 | CC(C)C(C)(C)C(C)(C)C(C)(C)S | 0.141% | 
